Laboratory results as given in article PMC7862700, “An all-to-all approach to the identification of sequence-specific readers for epigenetic DNA modifications on cytosine”.

Experiments:
Experiment in all cases: DAPPL (digital affinity profiling via proximity ligation, sequencing); 10 mM Tris-HCl pH 7.5, 50 mM NaCl, 1 mM DTT, 4% glycerol, room temperature, 30 min; GST-TFs on glutathione beads, 16-mer random dsDNA library, 0.1% formaldehyde crosslink after washing; high values mean tight binding
Conditions in all cases: protein: recombinant; tags: N-terminal GST; dsDNA, one strand shown
[1] = biological target: T1, FLI1 (Homo sapiens, UniProt Q01543 1-452)
T1 sequence: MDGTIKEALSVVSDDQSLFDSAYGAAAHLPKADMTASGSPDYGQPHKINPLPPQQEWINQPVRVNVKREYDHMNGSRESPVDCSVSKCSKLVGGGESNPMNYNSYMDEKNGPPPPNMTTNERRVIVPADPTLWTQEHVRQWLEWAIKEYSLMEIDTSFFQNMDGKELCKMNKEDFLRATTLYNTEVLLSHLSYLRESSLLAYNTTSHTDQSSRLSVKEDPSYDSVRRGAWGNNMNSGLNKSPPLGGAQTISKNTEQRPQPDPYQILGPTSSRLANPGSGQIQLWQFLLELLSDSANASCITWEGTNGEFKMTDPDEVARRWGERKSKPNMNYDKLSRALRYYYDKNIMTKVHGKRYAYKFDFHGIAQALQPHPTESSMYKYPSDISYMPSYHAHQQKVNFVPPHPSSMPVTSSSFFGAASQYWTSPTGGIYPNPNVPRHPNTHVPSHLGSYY
Summary of the method: (§1)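 Human transcription factors were made in yeast as GST fusions, captured on glutathione beads and barcoded with DNA. With a tag-only sample included, the pool was incubated with 200 nmole of a random double-stranded 16-mer DNA library in Tris/NaCl/DTT/glycerol buffer at room temperature for 30 min, then crosslinked with 0.1% formaldehyde after washing, ligated by proximity, amplified and sequenced. For binding signal, each hexamer's read frequency for a factor is divided by its frequency for the tag-only sample.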

[2] = biological target: T2, ELK1 (Homo sapiens, UniProt P19419 1-428)
T2 sequence: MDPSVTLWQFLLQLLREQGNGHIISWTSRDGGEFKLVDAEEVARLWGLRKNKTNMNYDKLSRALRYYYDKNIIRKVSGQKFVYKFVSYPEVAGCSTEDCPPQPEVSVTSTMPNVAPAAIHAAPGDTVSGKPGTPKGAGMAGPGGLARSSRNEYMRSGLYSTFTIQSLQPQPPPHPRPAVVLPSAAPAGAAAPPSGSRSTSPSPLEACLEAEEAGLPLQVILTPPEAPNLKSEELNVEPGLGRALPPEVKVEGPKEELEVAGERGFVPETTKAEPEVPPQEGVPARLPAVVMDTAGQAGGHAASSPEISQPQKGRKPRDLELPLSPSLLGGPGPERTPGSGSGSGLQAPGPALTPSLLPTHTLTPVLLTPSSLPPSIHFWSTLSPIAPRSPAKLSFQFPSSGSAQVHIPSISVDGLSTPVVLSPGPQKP
Summary of the method: as §1

[3] = biological target: T3, GABPA (Homo sapiens, UniProt Q06546 1-454)
T3 sequence: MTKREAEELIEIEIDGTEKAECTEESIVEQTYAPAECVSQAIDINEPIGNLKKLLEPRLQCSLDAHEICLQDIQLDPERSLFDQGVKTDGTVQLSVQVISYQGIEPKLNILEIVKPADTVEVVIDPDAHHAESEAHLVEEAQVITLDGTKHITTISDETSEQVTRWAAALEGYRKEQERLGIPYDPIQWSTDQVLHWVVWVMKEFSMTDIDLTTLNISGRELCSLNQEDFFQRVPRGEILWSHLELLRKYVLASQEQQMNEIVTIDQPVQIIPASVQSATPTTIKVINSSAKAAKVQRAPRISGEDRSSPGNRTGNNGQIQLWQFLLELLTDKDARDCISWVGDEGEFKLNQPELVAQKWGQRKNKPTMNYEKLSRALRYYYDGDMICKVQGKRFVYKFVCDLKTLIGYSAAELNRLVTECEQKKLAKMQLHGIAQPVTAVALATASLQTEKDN
Summary of the method: as §1

[4] = biological target: T4, ERG (Homo sapiens, UniProt P11308 1-479)
T4 sequence: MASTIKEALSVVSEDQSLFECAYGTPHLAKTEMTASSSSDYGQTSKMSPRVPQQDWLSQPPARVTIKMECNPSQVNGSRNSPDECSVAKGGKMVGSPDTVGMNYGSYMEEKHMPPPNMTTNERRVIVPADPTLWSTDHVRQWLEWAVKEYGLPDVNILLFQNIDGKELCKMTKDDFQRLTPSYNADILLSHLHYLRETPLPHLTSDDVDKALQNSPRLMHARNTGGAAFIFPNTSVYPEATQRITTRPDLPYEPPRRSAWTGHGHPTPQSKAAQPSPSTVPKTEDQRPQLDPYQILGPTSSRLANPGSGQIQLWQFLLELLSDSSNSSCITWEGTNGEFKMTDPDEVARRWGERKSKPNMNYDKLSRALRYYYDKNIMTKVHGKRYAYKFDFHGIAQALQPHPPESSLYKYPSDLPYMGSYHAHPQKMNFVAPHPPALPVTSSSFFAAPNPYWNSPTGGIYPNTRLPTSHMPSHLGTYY
Summary of the method: as §1

[5] = biological target: ELF1 (Homo sapiens, UniProt P32519 1-619)
Summary of the method: as §1

[6] = biological target: T5, EHF (Homo sapiens, UniProt Q9NZC4 1-300)
T5 sequence: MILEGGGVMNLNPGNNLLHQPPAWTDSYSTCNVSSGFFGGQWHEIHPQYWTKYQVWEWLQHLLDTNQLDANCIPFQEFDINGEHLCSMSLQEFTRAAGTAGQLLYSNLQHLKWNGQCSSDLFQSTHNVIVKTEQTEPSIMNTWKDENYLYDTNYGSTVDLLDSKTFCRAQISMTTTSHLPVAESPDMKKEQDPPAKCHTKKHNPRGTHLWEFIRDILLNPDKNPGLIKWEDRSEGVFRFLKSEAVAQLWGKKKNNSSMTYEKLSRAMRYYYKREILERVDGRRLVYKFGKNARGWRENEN
Summary of the method: as §1

[7] = biological target: SPI1 (Homo sapiens, UniProt P17947 1-270)
Summary of the method: as §1

[8] = biological target: SPIB (Homo sapiens, UniProt Q01892 1-262)
Summary of the method: as §1

[9] = biological target: T6, ELK3 (Homo sapiens, UniProt P41970 1-407)
T6 sequence: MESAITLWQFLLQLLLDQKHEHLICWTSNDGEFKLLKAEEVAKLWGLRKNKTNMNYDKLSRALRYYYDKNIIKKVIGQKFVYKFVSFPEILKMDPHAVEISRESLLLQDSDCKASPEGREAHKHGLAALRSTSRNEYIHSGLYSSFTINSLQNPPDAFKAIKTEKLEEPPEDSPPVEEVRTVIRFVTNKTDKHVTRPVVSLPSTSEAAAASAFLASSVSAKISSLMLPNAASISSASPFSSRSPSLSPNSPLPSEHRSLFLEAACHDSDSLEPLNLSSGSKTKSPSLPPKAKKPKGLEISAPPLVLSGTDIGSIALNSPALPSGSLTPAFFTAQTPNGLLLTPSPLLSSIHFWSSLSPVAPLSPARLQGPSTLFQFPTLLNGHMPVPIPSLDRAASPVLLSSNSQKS
Summary of the method: as §1

Sequence of SPIB (Q01892 whole entry): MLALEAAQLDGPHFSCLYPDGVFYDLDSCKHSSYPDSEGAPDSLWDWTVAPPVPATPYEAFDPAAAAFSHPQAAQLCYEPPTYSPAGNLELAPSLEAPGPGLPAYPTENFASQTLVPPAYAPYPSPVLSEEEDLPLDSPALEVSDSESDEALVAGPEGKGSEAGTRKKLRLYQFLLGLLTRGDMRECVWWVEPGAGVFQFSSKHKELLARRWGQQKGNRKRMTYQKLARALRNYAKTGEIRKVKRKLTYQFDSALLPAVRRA
Sequence of ELF1 (P32519 whole entry): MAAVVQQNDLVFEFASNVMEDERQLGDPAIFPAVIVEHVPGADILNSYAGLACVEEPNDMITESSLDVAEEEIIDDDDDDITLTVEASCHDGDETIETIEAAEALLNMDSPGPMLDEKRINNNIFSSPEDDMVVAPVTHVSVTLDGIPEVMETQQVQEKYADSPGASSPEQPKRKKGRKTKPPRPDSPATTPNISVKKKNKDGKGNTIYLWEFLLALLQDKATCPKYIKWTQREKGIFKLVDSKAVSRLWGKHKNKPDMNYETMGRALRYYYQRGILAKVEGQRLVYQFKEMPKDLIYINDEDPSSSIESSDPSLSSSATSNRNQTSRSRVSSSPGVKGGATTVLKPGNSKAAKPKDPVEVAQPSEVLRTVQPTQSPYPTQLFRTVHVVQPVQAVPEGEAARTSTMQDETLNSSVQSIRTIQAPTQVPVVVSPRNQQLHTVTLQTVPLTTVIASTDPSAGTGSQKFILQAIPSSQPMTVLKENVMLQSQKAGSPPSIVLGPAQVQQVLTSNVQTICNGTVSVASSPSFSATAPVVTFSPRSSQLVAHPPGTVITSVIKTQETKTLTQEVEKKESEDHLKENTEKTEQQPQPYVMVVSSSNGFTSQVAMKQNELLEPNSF

Row | Sequence | binding signal [1] | binding signal [2] | binding signal [3] | binding signal [4] | binding signal [5] | binding signal [6] | binding signal [7] | binding signal [8] | binding signal [9]
1 | CTGCTA | 1.38 fold enrichment (6-mer frequency, TF over GST control) | 1.53 fold enrichment (6-mer frequency, TF over GST control) | 1.46 fold enrichment (6-mer frequency, TF over GST control) | 1.39 fold enrichment (6-mer frequency, TF over GST control) | 1.47 fold enrichment (6-mer frequency, TF over GST control) | 1.5 fold enrichment (6-mer frequency, TF over GST control) | 1.53 fold enrichment (6-mer frequency, TF over GST control) | 1.43 fold enrichment (6-mer frequency, TF over GST control) | 1.42 fold enrichment (6-mer frequency, TF over GST control)
2 | ATCGAA | 1.11 fold enrichment (6-mer frequency, TF over GST control) | 1.12 fold enrichment (6-mer frequency, TF over GST control) | 1.1 fold enrichment (6-mer frequency, TF over GST control) | 1.1 fold enrichment (6-mer frequency, TF over GST control) | 1.14 fold enrichment (6-mer frequency, TF over GST control) | 1.16 fold enrichment (6-mer frequency, TF over GST control) | 1.13 fold enrichment (6-mer frequency, TF over GST control) | 1.18 fold enrichment (6-mer frequency, TF over GST control) | 1.08 fold enrichment (6-mer frequency, TF over GST control)
3 | TTCGTA | 1.32 fold enrichment (6-mer frequency, TF over GST control) | 1.44 fold enrichment (6-mer frequency, TF over GST control) | 1.29 fold enrichment (6-mer frequency, TF over GST control) | 1.38 fold enrichment (6-mer frequency, TF over GST control) | 1.35 fold enrichment (6-mer frequency, TF over GST control) | 1.34 fold enrichment (6-mer frequency, TF over GST control) | 1.24 fold enrichment (6-mer frequency, TF over GST control) | 1.35 fold enrichment (6-mer frequency, TF over GST control) | 1.41 fold enrichment (6-mer frequency, TF over GST control)
4 | CTAGGT | 1.07 fold enrichment (6-mer frequency, TF over GST control) | 1.13 fold enrichment (6-mer frequency, TF over GST control) | 1.05 fold enrichment (6-mer frequency, TF over GST control) | 1.14 fold enrichment (6-mer frequency, TF over GST control) | 1.2 fold enrichment (6-mer frequency, TF over GST control) | 1.09 fold enrichment (6-mer frequency, TF over GST control) | 1.05 fold enrichment (6-mer frequency, TF over GST control) | 1.13 fold enrichment (6-mer frequency, TF over GST control) | 1.13 fold enrichment (6-mer frequency, TF over GST control)
5 | ATTGGT | 1.31 fold enrichment (6-mer frequency, TF over GST control) | 1.34 fold enrichment (6-mer frequency, TF over GST control) | 1.14 fold enrichment (6-mer frequency, TF over GST control) | 1.19 fold enrichment (6-mer frequency, TF over GST control) | 1.22 fold enrichment (6-mer frequency, TF over GST control) | 1.28 fold enrichment (6-mer frequency, TF over GST control) | 1.25 fold enrichment (6-mer frequency, TF over GST control) | 1.33 fold enrichment (6-mer frequency, TF over GST control) | 1.33 fold enrichment (6-mer frequency, TF over GST control)
6 | AAATTT | 1.31 fold enrichment (6-mer frequency, TF over GST control) | 1.31 fold enrichment (6-mer frequency, TF over GST control) | 1.26 fold enrichment (6-mer frequency, TF over GST control) | 1.3 fold enrichment (6-mer frequency, TF over GST control) | 1.25 fold enrichment (6-mer frequency, TF over GST control) | 1.33 fold enrichment (6-mer frequency, TF over GST control) | 1.22 fold enrichment (6-mer frequency, TF over GST control) | 1.45 fold enrichment (6-mer frequency, TF over GST control) | 1.28 fold enrichment (6-mer frequency, TF over GST control)
7 | AAATCA | 1.12 fold enrichment (6-mer frequency, TF over GST control) | 1.19 fold enrichment (6-mer frequency, TF over GST control) | 1.19 fold enrichment (6-mer frequency, TF over GST control) | 1.18 fold enrichment (6-mer frequency, TF over GST control) | 1.21 fold enrichment (6-mer frequency, TF over GST control) | 1.25 fold enrichment (6-mer frequency, TF over GST control) | 1.26 fold enrichment (6-mer frequency, TF over GST control) | 1.2 fold enrichment (6-mer frequency, TF over GST control) | 1.18 fold enrichment (6-mer frequency, TF over GST control)
8 | ACCAAT | 1.35 fold enrichment (6-mer frequency, TF over GST control) | 1.34 fold enrichment (6-mer frequency, TF over GST control) | 1.4 fold enrichment (6-mer frequency, TF over GST control) | 1.29 fold enrichment (6-mer frequency, TF over GST control) | 1.34 fold enrichment (6-mer frequency, TF over GST control) | 1.28 fold enrichment (6-mer frequency, TF over GST control) | 1.3 fold enrichment (6-mer frequency, TF over GST control) | 1.35 fold enrichment (6-mer frequency, TF over GST control) | 1.34 fold enrichment (6-mer frequency, TF over GST control)
